# Measured values taken from PubChem BioAssay (EPA / NIEHS).
# Active and inactive are the calls of the source. The calls were made as follows: active = hit-call score of the fitted dose curve at least 0.9, where 1 is the maximum; inactive = score below 0.9.
# Test: IUF_NPC2-5_viability_120hr: Viability Assessment at 120 hours in the Leibniz Research Institute for Environmental Medicine (IUF) Neural Progenitor Cell Migration and Differentiation Assay (NPC2-5) (AID 2284312)
# Procedure: IUF_NPC2-5 is a cell-based, multiplexed assay that uses hNPC, a human primary neural progenitor cells, with measurements taken at 72 or 120 hours after chemical dosing in a 96-well plate. Human neural progenitor cells (hNPC) are generated from human fetal brain cortex at gestational week (GW) 16-19. In the neural progenitor cell migration and differentiation assay (NPC2-5), hNPCs grown as spheres are plated on an extracellular matrix and migrate and differentiate out of the sphere core. The processes radial glia migration, neuronal and oligodendrocyte migration as well as neuronal differentiation, neuronal morphology and oligodendrocyte differentiation are studied using automated phase contrast imaging and automated fluorescence imaging in combination with high content image analysis. In parallel, the cell viability is assessed using an alamar blue viability assay and the cytotoxicity using a lactate dehydrogenase dependent membrane integrity assay.IUF_NPC2-5_viability_120hr is one of 12 assay components measured from the IUF_NPC2-5 assay. It is designed to measure cell viability assessed as mitochondria-dependent reduction of resazurin to resorufin using the alamar blue viability assay. The viability is measured as a fluorescence signal (relative fluorescence unit) in a multiplate reader. Data from the IUF_NPC2-5_viability_120hr component was analyzed at the endpoint IUF-NPC2-5_viability_120hr in the positive analysis fitting direction relative to DMSO as the negative control and baseline of activity. Using a type of viability reporter, gain or loss-of-signal activity can be used to understand viability effects.
# Culture protocol: After the cell expansion period the cells are cultured for up to four weeks in which they are passaged every week as described in 3.6. Between one to three days after passaging spheres at a size of 0.3 mm are picked for the test method. For the assessment of neural progenitor cell migration and differentiation, the spheres are plated on poly-D-lysine/laminin coated 96-well flat bottom plates in differentiation medium (N2) to initiate migration and differentiation. Thereby one 0.3 mm big sphere is plated in the middle of a well. The differentiation medium consists of DMEM and Ham's F12 at a ratio of 3 to 1 supplemented with 1% N2 and 1% penicillin and streptomycin. Within 5 days NPCs radially migrate out of the sphere core and differentiate into radial glia cells (nestin positive), neurons (TUBB3 positive), oligodendrocytes (O4 positive) and astrocytes (GFAP positive). Cultivation during the test method is performed at 37C and 5% CO2 at a ph of 7.2-7.6.Exposure: 0.3 mm big hNPC are plated in the already prepared test conditions. Exposure starts at day 0 of differentiation and is continued over five days of differentiation until the experiment is terminated. Cells are fed with fresh medium at day 3 of differentiation. Therefore, half of the test condition solution (e.g. solvent control or compound dilution) is replaced by freshly prepared test condition solution.Test Method: Migration distance and cytotoxicity is determined after 72 hours based on brightfield images of each well. The assay is terminated by the assessment of cell viability and cytotoxicity as well as cell fixation after 120 h. Immunocytochemistry is performed for Hoechst positive nuclei, TUBB3 positive neurons and O4 positive oligodendrocytes. On the ICC images, migration after 120 hours, neuronal and oligodendrocyte number, neuronal morphology and neuron/oligodendrocyte specific migration is assessed. immunocytochemical staining (ICC) generates an image for each sphere. The plates are scanned using an automated high content imaging device and all nuclei and their positions are determined automatically based on their intensity and size. Images are imported to the Omnisphero software to run the image analysis that measures the following endpoints. The method is set up for 8 test conditions including 7 compound concentrations and one SC. […]
SMILES,AC50,outcome
COP(=O)(OC)OC=C(Cl)Cl,29.7 µM (active),–
O=S(=O)(O)C(F)(F)C(F)(F)C(F)(F)C(F)(F)C(F)(F)C(F)(F)C(F)(F)C(F)(F)F,–,inactive
CCC(C)(C)C(=O)OC1=C(c2ccc(Cl)cc2Cl)C(=O)OC12CCCCC2,–,inactive
O=[N+]([O-])/N=C1\NCCN1Cc1ccc(Cl)nc1,–,inactive
CC1(C)C(C=C(Cl)Cl)C1C(=O)OC(C#N)c1ccc(F)c(Oc2ccccc2)c1 (stereo not drawn),–,inactive
CC(C)N(C(=O)COc1nnc(C(F)(F)F)s1)c1ccc(F)cc1,–,inactive
O=C(O)COc1ccc(Cl)cc1Cl,–,inactive
CNC(=O)CSP(=S)(OC)OC,–,inactive
CC[C@H](C)[C@H]1O[C@]2(C=C[C@@H]1C)C[C@@H]1C[C@@H](C/C=C(\C)[C@@H](O[C@H]3C[C@H](OC)[C@@H](O[C@H]4C[C@H](OC)[C@@H](O)[C@H](C)O4)[C@H](C)O3)[C@@H](C)/C=C/C=C3\CO[C@@H]4[C@H](O)C(C)=C[C@@H](C(=O)O1)[C@]34O)O2 (tested in a mixture with another compound),8.02 µM (active),–
CC1(c2ccc(Oc3ccccc3)cc2)OC(=O)N(Nc2ccccc2)C1=O (stereo not drawn),–,inactive
O=C(O)C(F)(F)C(F)(F)C(F)(F)C(F)(F)C(F)(F)C(F)(F)C(F)(F)F,–,inactive
COP(=S)(OC)Oc1ccc([N+](=O)[O-])cc1,–,inactive
O=S1OCC2C(CO1)C1(Cl)C(Cl)=C(Cl)C2(Cl)C1(Cl)Cl (stereo not drawn),–,inactive
